The list shows a part of the results. Results filed as inconclusive are left out. Activity calls are given as the source filed them. The call rests on the fitted dose curve; in most records, active means well fitted inhibition curve with a large enough effect; inconclusive means small, poorly fitted or top-dose-only effect; inactive means no such curve, though single readings can be large or run the other way.

The target in the assay is Aldehyde dehydrogenase 1A1 (Homo sapiens) (UniProt P00352). In words: Extended Characterization of HPGD Inhibitors: Counterscreen Against ALDH1A1. The note with it: recombinant ALDH1A1, NADH fluorescence, propionaldehyde/NAD+. An excerpt: The central role of HPGD is to inactivate prostaglandins such as prostaglandin E2 (PGE2) or prostaglandin D2 (PGD2). These prostaglandins are involved in a number of processes, including inflammation, differentiation, and cellular signaling, which makes HPGD an important target for pharmacological intervention. Aldehyde dehydrogenase 1 family, member A1 (ALDH1A1) catalyzes the NAD+ dependent oxidation of a variety of endogenous and exogenous aldehydes to the corresponding carboxylic acids. The enzyme is the critical step in the metabolic activation of retinoic acid, which plays an essential role as a nuclear receptor ligand. […] ALDH1A1 shares some homology with HPGD, and it served as a suitable anti-target of HPGD to determine chemical probe selectivity. The assay system is similar to the HPGD primary screening protocol. Inhibition of ALDH1A1 activity was screened by utilizing propionaldehyde as an electron donor and NAD+ as an electron acceptor/cofactor. An increase in the fluorescence intensity due to conversion of NAD+ to NADH was used to measure the enzyme activity. NIH Chemical Genomics Center [NCGC] NIH Molecular Libraries Probe Centers Network [MLPCN] MLPCN Grant: MH084681 Assay Submitter (PI): Structural Genomics Consortium
Chain of Aldehyde dehydrogenase 1A1 (Homo sapiens) (P00352 whole entry, looked up): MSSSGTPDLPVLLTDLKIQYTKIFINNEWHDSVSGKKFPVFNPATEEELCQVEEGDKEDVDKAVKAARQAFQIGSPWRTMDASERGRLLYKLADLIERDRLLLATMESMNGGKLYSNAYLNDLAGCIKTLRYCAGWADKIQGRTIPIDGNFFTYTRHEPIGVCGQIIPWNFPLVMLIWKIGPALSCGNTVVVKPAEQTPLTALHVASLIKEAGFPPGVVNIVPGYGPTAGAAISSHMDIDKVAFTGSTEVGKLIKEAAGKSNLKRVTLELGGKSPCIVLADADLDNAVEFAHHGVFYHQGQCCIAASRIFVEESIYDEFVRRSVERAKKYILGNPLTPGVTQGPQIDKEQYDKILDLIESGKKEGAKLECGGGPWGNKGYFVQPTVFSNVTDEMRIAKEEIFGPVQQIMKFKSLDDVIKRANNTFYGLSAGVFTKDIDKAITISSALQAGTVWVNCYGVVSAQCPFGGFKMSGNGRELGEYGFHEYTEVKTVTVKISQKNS
3 uL of enzyme (final concentration 50 nM) or buffer were dispensed into a 1,536-well solid-bottom black plate (Greiner Bio One, Monroe, NC) followed by pin-tool transfer (23 nL) of compound (final concentration range 324 pM to 57.2 uM) and control (Bay 11-7085 (CID-5353432), final concentration range 1.31 nM to 2.86 uM). Samples were incubated (RT, protected from light) for 15 minutes followed by a 1 uL substrate addition of NAD+ and Propionaldehyde (final concentrations of 1 mM and 80 uM, respectively). Plates were centrifuged at 1,000 rpm for 15 seconds, then read in kinetic mode on a ViewLux High-throughput CCD imager (Perkin-Elmer) equipped with standard UV fluorescence optics (340 nm excitation, 450 nm emission) for 10 minutes at 5 minute intervals. Data were normalized (Read […] - Read 10 min) against no-enzyme (positive) and enzyme-containing (neutral) wells.
(In general: Counterscreens check selectivity or assay interference.)
With `Cc1cc(C)nc(NC(=S)N2CCN(c3ccc4nonc4c3)CC2)c1`, the Potency was 12.1 µM (active). Under `Cc1cc(C)nc(NC(=S)N2CCN(c3ccc(Cl)cc3C(F)(F)F)CC2)c1` stands 7.64 µM (active); under `Cc1ccc(N2CCN(C(=S)Nc3cc(C)ccn3)CC2)cc1`, 3.83 µM (active); under `Cc1cc(C)nc(NC(=S)N2CCN(c3cccc(C(F)(F)F)c3)CC2)c1`, 15.2 µM (active). Next, `Cc1cc(C)nc(NC(=S)N2CCN(c3ccc(Cl)cc3F)CC2)c1`: 4.82 µM (active). Next, `COc1cccc(NC(=S)N2CCN(c3ccc(Cl)cc3Cl)CC2)n1`: 1.08 µM (active); `COc1cccc(NC(=S)N2CCN(c3ccccc3C(F)(F)F)CC2)n1`: 2.15 µM (active). With `COc1ccnc(NC(=S)N2CCN(c3ncc(C(F)(F)F)cc3Cl)CC2)c1`, the Potency is 1.92 µM (active).

Consider `FC(F)(F)c1cccc(N2CCN(C(=S)Nc3ccncc3)CC2)c1`, for which the Potency is 27.1 µM (active). Under `Cc1cc(C)nc(NC(=S)N2CCN(c3cccc(C#N)c3)CC2)c1` stands 3.83 µM (active).

The record behind these values is PubChem BioAssay AID743195 (National Center for Advancing Translational Sciences (NCATS), 2013).
